Measurements as given in doi:10.1101/2024.03.05.583629.

Each sequence was assayed against pT7_6His-AlfaTag-HOXD13 (human, UniProt P35453 263-343) (assay: PADIT-seq). Conditions: dsDNA, one strand shown.
Chain of pT7_6His-AlfaTag-HOXD13 (P35453 263-343): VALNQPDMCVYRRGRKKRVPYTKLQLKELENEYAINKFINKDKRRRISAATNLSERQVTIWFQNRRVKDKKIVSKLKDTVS

Row | Sequence | binding signal [log2FC]
1 | CTCGAGGATATCAAGATCTGGCCTCGGCGCCCTAAAAGGAACCTCTAGCTAGCCGACTCACTATAGGGATAATCGCCCTGAGCAAAGACC | 0.248 ± 0.0833
2 | CTCGAGGATATCAAGATCTGGCCTCGGCCACTTAAAAGGAACCTCTAGCTAGCCGACTCACTATAGGGATAATCGCCCTGAGCAAAGACC | 1.17 ± 0.0931
3 | CTCGAGGATATCAAGATCTGGCCTCGGCTTTTTATTGGGAACCTCTAGCTAGCCGACTCACTATAGGGATAATCGCCCTGAGCAAAGACC | 3.26 ± 0.0862
4 | CTCGAGGATATCAAGATCTGGCCTCGGCTTTATAAAAGGAACCTCTAGCTAGCCGACTCACTATAGGGATAATCGCCCTGAGCAAAGACC | 2.35 ± 0.0828
5 | CTCGAGGATATCAAGATCTGGCCTCGGCATTTTAGGCGGAACCTCTAGCTAGCCGACTCACTATAGGGATAATCGCCCTGAGCAAAGACC | -0.396 ± 0.116
6 | CTCGAGGATATCAAGATCTGGCCTCGGCTTTTTAATGGGAACCTCTAGCTAGCCGACTCACTATAGGGATAATCGCCCTGAGCAAAGACC | 2.57 ± 0.0871
7 | CTCGAGGATATCAAGATCTGGCCTCGGCCTTTTATAAGGAACCTCTAGCTAGCCGACTCACTATAGGGATAATCGCCCTGAGCAAAGACC | 3.23 ± 0.0726
8 | CTCGAGGATATCAAGATCTGGCCTCGGCGTTTTAATCGGAACCTCTAGCTAGCCGACTCACTATAGGGATAATCGCCCTGAGCAAAGACC | 0.636 ± 0.0931
9 | CTCGAGGATATCAAGATCTGGCCTCGGCGATGTAAAAGGAACCTCTAGCTAGCCGACTCACTATAGGGATAATCGCCCTGAGCAAAGACC | 0.79 ± 0.0749
10 | CTCGAGGATATCAAGATCTGGCCTCGGCGTTTTATACGGAACCTCTAGCTAGCCGACTCACTATAGGGATAATCGCCCTGAGCAAAGACC | 2.62 ± 0.0803
11 | CTCGAGGATATCAAGATCTGGCCTCGGCTTTTTACTGGGAACCTCTAGCTAGCCGACTCACTATAGGGATAATCGCCCTGAGCAAAGACC | 2.73 ± 0.0875
12 | CTCGAGGATATCAAGATCTGGCCTCGGCTTTTTAGGTGGAACCTCTAGCTAGCCGACTCACTATAGGGATAATCGCCCTGAGCAAAGACC | -0.0749 ± 0.107
13 | CTCGAGGATATCAAGATCTGGCCTCGGCCTTTTACCTGGAACCTCTAGCTAGCCGACTCACTATAGGGATAATCGCCCTGAGCAAAGACC | -0.0573 ± 0.0997
14 | CTCGAGGATATCAAGATCTGGCCTCGGCTTGGTAAAAGGAACCTCTAGCTAGCCGACTCACTATAGGGATAATCGCCCTGAGCAAAGACC | 0.112 ± 0.0883
15 | CTCGAGGATATCAAGATCTGGCCTCGGCCGCTTAAAAGGAACCTCTAGCTAGCCGACTCACTATAGGGATAATCGCCCTGAGCAAAGACC | 0.46 ± 0.0911
16 | CTCGAGGATATCAAGATCTGGCCTCGGCGGGGTAAAAGGAACCTCTAGCTAGCCGACTCACTATAGGGATAATCGCCCTGAGCAAAGACC | -0.462 ± 0.0883
17 | CTCGAGGATATCAAGATCTGGCCTCGGCGCATTAAAAGGAACCTCTAGCTAGCCGACTCACTATAGGGATAATCGCCCTGAGCAAAGACC | 1.77 ± 0.0683
18 | CTCGAGGATATCAAGATCTGGCCTCGGCTCTTTAAAAGGAACCTCTAGCTAGCCGACTCACTATAGGGATAATCGCCCTGAGCAAAGACC | 2.42 ± 0.0868
19 | CTCGAGGATATCAAGATCTGGCCTCGGCCTTTTACTAGGAACCTCTAGCTAGCCGACTCACTATAGGGATAATCGCCCTGAGCAAAGACC | 3.01 ± 0.0725
20 | CTCGAGGATATCAAGATCTGGCCTCGGCCGCCCATCAGGAACCTCTAGCTAGCCGACTCACTATAGGGATAATCGCCCTGAGCAAAGACC | -1.02 ± 0.114

Row | Sequence | binding signal [log2FC]
21 | CTCGAGGATATCAAGATCTGGCCTCGGCCGCAGTCGCGGAACCTCTAGCTAGCCGACTCACTATAGGGATAATCGCCCTGAGCAAAGACC | -1.09 ± 0.145
22 | CTCGAGGATATCAAGATCTGGCCTCGGCTGCCTAAAAGGAACCTCTAGCTAGCCGACTCACTATAGGGATAATCGCCCTGAGCAAAGACC | -0.51 ± 0.109
23 | CTCGAGGATATCAAGATCTGGCCTCGGCCTTTTAAGAGGAACCTCTAGCTAGCCGACTCACTATAGGGATAATCGCCCTGAGCAAAGACC | 2.52 ± 0.0827
24 | CTCGAGGATATCAAGATCTGGCCTCGGCGCGTGGCAGGGAACCTCTAGCTAGCCGACTCACTATAGGGATAATCGCCCTGAGCAAAGACC | -0.958 ± 0.118
25 | CTCGAGGATATCAAGATCTGGCCTCGGCCTTTTATCAGGAACCTCTAGCTAGCCGACTCACTATAGGGATAATCGCCCTGAGCAAAGACC | 2.19 ± 0.0738
26 | CTCGAGGATATCAAGATCTGGCCTCGGCTGCGTAAAAGGAACCTCTAGCTAGCCGACTCACTATAGGGATAATCGCCCTGAGCAAAGACC | 1.22 ± 0.0881
27 | CTCGAGGATATCAAGATCTGGCCTCGGCTTTTTACGTGGAACCTCTAGCTAGCCGACTCACTATAGGGATAATCGCCCTGAGCAAAGACC | 2.42 ± 0.0834
28 | CTCGAGGATATCAAGATCTGGCCTCGGCGTTTTAGGTGGAACCTCTAGCTAGCCGACTCACTATAGGGATAATCGCCCTGAGCAAAGACC | -0.0193 ± 0.12
29 | CTCGAGGATATCAAGATCTGGCCTCGGCTTTTTATCAGGAACCTCTAGCTAGCCGACTCACTATAGGGATAATCGCCCTGAGCAAAGACC | 2.36 ± 0.0842
30 | CTCGAGGATATCAAGATCTGGCCTCGGCATTGTAAAAGGAACCTCTAGCTAGCCGACTCACTATAGGGATAATCGCCCTGAGCAAAGACC | 2.55 ± 0.0888
31 | CTCGAGGATATCAAGATCTGGCCTCGGCCGACTAAAAGGAACCTCTAGCTAGCCGACTCACTATAGGGATAATCGCCCTGAGCAAAGACC | -0.753 ± 0.121
32 | CTCGAGGATATCAAGATCTGGCCTCGGCGCGATAGCGGGAACCTCTAGCTAGCCGACTCACTATAGGGATAATCGCCCTGAGCAAAGACC | -0.758 ± 0.131
33 | CTCGAGGATATCAAGATCTGGCCTCGGCCTTTTACGTGGAACCTCTAGCTAGCCGACTCACTATAGGGATAATCGCCCTGAGCAAAGACC | 2.16 ± 0.0717
34 | CTCGAGGATATCAAGATCTGGCCTCGGCCTTTTATCTGGAACCTCTAGCTAGCCGACTCACTATAGGGATAATCGCCCTGAGCAAAGACC | 0.811 ± 0.0782
35 | CTCGAGGATATCAAGATCTGGCCTCGGCATCATAAAAGGAACCTCTAGCTAGCCGACTCACTATAGGGATAATCGCCCTGAGCAAAGACC | 2.56 ± 0.0828
36 | CTCGAGGATATCAAGATCTGGCCTCGGCCCTCTAAAAGGAACCTCTAGCTAGCCGACTCACTATAGGGATAATCGCCCTGAGCAAAGACC | 0.681 ± 0.104
37 | CTCGAGGATATCAAGATCTGGCCTCGGCGTTTTAGTTGGAACCTCTAGCTAGCCGACTCACTATAGGGATAATCGCCCTGAGCAAAGACC | 0.145 ± 0.11
38 | CTCGAGGATATCAAGATCTGGCCTCGGCCAATTAAAAGGAACCTCTAGCTAGCCGACTCACTATAGGGATAATCGCCCTGAGCAAAGACC | 2.77 ± 0.0792
39 | CTCGAGGATATCAAGATCTGGCCTCGGCGTTATAAAAGGAACCTCTAGCTAGCCGACTCACTATAGGGATAATCGCCCTGAGCAAAGACC | 2.4 ± 0.0697
